Data on 30 compounds can be found in PubChem BioAssay AID540256 (National Center for Advancing Translational Sciences (NCATS), 2011).

Molecules are shown by their SMILES. About 3,700 (1.2%) of roughly 300,000 compounds were called active. Not shown: some 20% with an inconclusive outcome. The full list was thinned out, with actives kept by preference. Values without a mark were called inactive. Calls come from the whole dose curve; tested in HEK293 cells.
% is set by controls: 0 for no effect and ±100 for the full control effect; potency is the fitted concentration of half-maximal effect.

This assay is described as follows: qHTS for Inhibitors of binding or entry into cells for Lassa Virus. Note: nearly all actives have a fitted effect of over 50% in size. The settings on record: Lassa virus pseudotype entry inhibition, cell reporter; series mostly up to 37.9 µM; activity change, negative = inhibition: at the top concentration. For orientation: Quantitative high-throughput screening tests each substance at several concentrations.
Consider `Cc1cccc(NS(=O)(=O)c2ccc(C(=O)NCC(C)(C)N3CCOCC3)cc2)c1C`, for which the “activity change, negative = inhibition” value is -18.3%.
Take `O=C(Nc1ccc2c(c1)OCCO2)c1ccc(Cl)c(S(=O)(=O)N2CCCCC2)c1`: the Potency is 20.6 µM (active).
For the compound `Nc1ccc(Oc2ccc(Cl)cc2)cc1`, the “activity change, negative = inhibition” value was -16.1%.
Consider `COc1cccc(/C=N/Nc2ncc(C(F)(F)F)cc2Cl)c1O`, for which the Potency was 7.94 µM (active).
`Cc1ccc(CNC(=O)COc2ccc3c(c2)CCC3)cc1`: the Potency is 18.4 µM (active).
Regarding `O=C(NNc1nc(N2CCCC2)nc(N2CCCC2)n1)c1ccccc1`, the “activity change, negative = inhibition” value was 15.5%.
On the same count and under the same terms, the same measure for `CC(=O)Nc1ccc(NC(=O)COC(=O)C2CCC(C(C)(C)C)CC2)cc1` (stereo not given): -19.8%; for `O=C(COC(=O)c1ccc(Oc2ccccc2)cc1)Nc1nnc(-c2ccccc2)o1`: 11.2%.
Same read-out and setting: the same measure for `COc1ccc2nc(Nc3nc(-c4ccncc4)cs3)sc2c1`: -4.91% [at 46.1 µM].
For the compound `Cc1cc(C)c2nc(NC(=O)c3ccc4c(c3)OCO4)sc2c1`, the “activity change, negative = inhibition” value was -1.22%.
Same read-out and setting: the same measure for `CC/C(=C\c1ccc(Cl)cc1)c1ccncc1`: 2.57% [at 46.1 µM].
For the compound `COc1ccc(CNC(=O)CN2C(=O)c3ccccc3S2(=O)=O)cc1`, the “activity change, negative = inhibition” value is 14%.
For `CCCCN1Cc2c(nc3cc(-c4ccccc4)[nH]n3c2=O)C1=O`, the “activity change, negative = inhibition” value is 7.74%.
As to `CCOC(=O)c1ccc(NC(=O)c2ccc(NC(=O)C3CCCO3)cc2)cc1` (stereo not given), the “activity change, negative = inhibition” value was -16.3% [at 46.1 µM].
With `CN(CC(=O)NCC(c1ccccc1)N1CCCC1)S(=O)(=O)c1ccc(Cl)cc1` (stereo not given), the “activity change, negative = inhibition” value was -1.71%.
With `Cc1cc(C)nc(NC(=O)C(C)N2C(=O)c3ccccc3C2=O)n1` (stereo not given), the “activity change, negative = inhibition” value was 17.9%.
On to `O=c1oc2ccccc2cc1-c1cn(-c2ccccc2)c(=S)[nH]1`, for which the Potency is 0.891 µM (active).
As to `O=C(C1CC(=O)N(C2CCCC2)C1)N1CCN(c2cccc(C(F)(F)F)c2)CC1` (stereo not given), the “activity change, negative = inhibition” value was 0.458%.
Consider `CCCOc1ccc(C(=O)C(CCC(CNCC)C(=O)c2ccc(OCCC)cc2)CNCC)cc1` (stereo not given), for which the Potency was 13 µM (active).
As to `CS(=O)(=O)c1ccc2nc(NC(=O)c3ccc(N4CCCC4=O)cc3)sc2c1`, the “activity change, negative = inhibition” value is 14%.
As for `CC(C)NC(=O)c1ccc(Cl)cc1Cl`, the “activity change, negative = inhibition” value is 12.8% [at 46.1 µM].
On the same count and under the same terms, the figure for `Cc1ccc(NC(=O)c2oc3ccc(S(=O)(=O)N4CCCCC4)cc3c2C)cc1Cl` is -5.77% [at 46.1 µM].
Still for that read-out and setting: the same measure for `O=C(CSc1nnc(-c2ccncc2)o1)Nc1cccc(Cl)c1`: 9.43%; for `CCNC(=S)N1CCN(c2ncccn2)CC1`: 3.81%; for `Cc1onc(-c2ccccc2Cl)c1C(=O)OCc1nnc(-c2ccccc2)o1`: 0.569%.
`O=C(NCCN1CCN(Cc2ccccc2)CC1)c1cc2c(=O)[nH]c3ccccc3c2s1`: the “activity change, negative = inhibition” value is -33.8%.
Same read-out and setting: the figure for `CN(C)S(=O)(=O)c1cccc(NC(=S)N/N=C/C(=O)c2ccccc2)c1` is 1.43%; for `Cc1cc(C)cc(NC(=S)NCc2ccc(F)cc2)c1` it is 11.6%.
For `CCOc1ccc(CN2CCNC(=O)C2CC(=O)NCCCC2CCCC2)cc1` (stereo not given), the “activity change, negative = inhibition” value was -20.2%.
For `Cn1c(N)c(C(=O)COC(=O)c2cccc(S(=O)(=O)N3CCOCC3)c2)c(=O)n(C)c1=O`, the “activity change, negative = inhibition” value was -0.757%.
